Screening results from PubChem BioAssay.
KB-V1 MDR tox = kills drug-selected multidrug resistant KB-V1 cells | KB-V1 MDR cells viability, CellTiter-Glo, 72 h | Potency, µM (doses to about 46.1 µM), usual class: cytotoxic | hit rate 3.4% among 400,000 | AID 1347076; also: nearly all actives have a fitted effect of over 60% in size
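KB-V1 cells (P-gp-expressing MDR subline of KB-3-1) in phenol-red-free DMEM with 10% FBS were exposed to library compounds over a concentration series for 72 h at 37 degrees C. Viability read by CellTiter-Glo luminescence; concentration-effect curves fitted after normalization.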
KB-3-1 tox = KB-3-1 parental cell cytotoxicity. hit rate 1.4% among 400,000. Potency, µM (doses to about 46.1 µM), usual class: cytotoxic. AID 1347075. KB-3-1 viability, CellTiter-Glo ATP luminescence, 72 h; also: nearly all actives have a fitted effect of over 60% in size
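Parental KB-3-1 adenocarcinoma cells in phenol-red-free DMEM with 10% FBS were pin-treated with compounds at several concentrations, incubated 72 h at 37 °C, and viability read by CellTiter-Glo luminescence; concentration-effect curves were fitted after normalization.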
MCF10A rerep = DNA re-replication induction in MCF 10a cells | hit rate 2.9% among 350,000 | Potency, µM (doses to about 46.1 µM), usual class: activators | MCF 10A DNA re-replication, Hoechst nuclear intensity, 48 h; also: nearly all actives have a fitted effect of over 50% in size
HT1080NT lethal = kills 2HG-producing HT-1080-NT fibrosarcoma cells; hit rate 1.6% among 360,000; Potency, µM (doses to about 46.1 µM), usual class: cytotoxic; HT-1080-NT fibrosarcoma viability, CellTiter-Glo ATP luminescence, 48 h;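 also: NT is the 2HG producing partner of a matched IDH1 knockdown line; nearly all actives have a fitted effect of over 55% in size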
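HT-1080-NT fibrosarcoma cells (2HG-overproducing), 750 cells/well in RPMI with 5% FBS, dosed after 2 h and incubated 48 h at 37C. CellTiter-Glo luminescence normalized to DMSO and no-cell wells; concentration-response curves fitted and classed.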
HT1080 IDH1KD tx = HT-1080 IDH1 knockdown cell toxicity (counter line). Potency, µM (titrated, usually from 46.1 µM), usual class: cytotoxic. hit rate 2% among 360,000. AID 686971. HT-1080 IDH1 knockdown viability, ATP luminescence, 48 h
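In this qHTS, HT-1080 cells depleted of IDH1 are exposed for 48 h at 37 °C to compound titrations. Toxicity is scored from CellTiter-Glo luminescence, with DMSO as full viability and medium alone as none.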
SW480 rereplic = DNA re-replication induction in SW480 cells; SW480 DNA re-replication, Hoechst DNA content imaging, 48 h; Potency, µM (series often up to 46.1 µM), usual class: activators; hit rate 1.8% among 340,000; also: nearly all actives have a fitted effect of over 55% in size
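Treated cells incubate 48 hr (37 C, 5% CO2), are stained 40 min with Hoechst, and nuclear fluorescence is enumerated; a rise in nuclei with high DNA signal marks re-replication.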
Large screens that a line does not name were inactive. This is a sample that favours compounds with a hit; in the whole collection about 7.9% have one here. Calls follow the shape of the dose curve; as a rule, active = well fitted curve in the direction sought with a large enough effect; inconclusive = small, poorly fitted or top-dose-only effect, or another doubt; inactive = no such curve, though single readings can be large; an effect the other way counts as inactive or inconclusive.

O=C(NCc1cccc(C(F)(F)F)c1)c1ccc2nc([C@H]3C[C@H](O)[C@@H](CO)O3)[nH]c2c1	none (no result: MCF10A rerep, SW480 rereplic)
Nc1ncnc2c1c(-c1ccc(Oc3ccccc3)cc1)cn2C1CCCC1	KB-V1 MDR tox inconclusive, MCF10A rerep inconclusive, HT1080NT lethal 23µM, HT1080 IDH1KD tx 21µM
Cc1ccccc1C(=O)N/N=C/c1ccccn1	KB-V1 MDR tox 21µM, KB-3-1 tox inconclusive, HT1080 IDH1KD tx inconclusive, SW480 rereplic inconclusive
CN(C)c1ccc(CNC(=O)CN2CCSc3ccc(S(=O)(=O)N(C)C)cc32)cc1	KB-V1 MDR tox inconclusive (no result: MCF10A rerep, HT1080NT lethal, HT1080 IDH1KD tx, SW480 rereplic)
CSc1cccc(CN2CCCC(C(=O)Nc3cccc(-n4cccn4)c3)C2)c1 (centres undefined)	MCF10A rerep inconclusive, SW480 rereplic 16µM (no result: KB-V1 MDR tox, KB-3-1 tox)
Cc1ccc2nc3c(cc2c1)c(C)nn3-c1ccccc1	MCF10A rerep inconclusive, SW480 rereplic 7.3µM
CCC1CCCCN1c1nc(-c2cccc(OC)c2O)nc2ccccc12 (centres undefined)	MCF10A rerep inconclusive, SW480 rereplic inconclusive
CN(C)c1cccc(S(=O)(=O)N2CCCN(S(=O)(=O)c3ccc4c(c3)OCCO4)CC2)c1	none (no result: MCF10A rerep, HT1080NT lethal, HT1080 IDH1KD tx, SW480 rereplic)
CCOC(=O)N1CCC(NC(=O)CCc2c(C)nc3nc(C)nn3c2C)CC1	none
CCC(=O)OCOc1ccc(/C=C2/CCC(CN(C)C)C2=O)cc1 (centres undefined)	KB-V1 MDR tox inconclusive, KB-3-1 tox inconclusive, MCF10A rerep inconclusive, HT1080NT lethal inconclusive, HT1080 IDH1KD tx 16µM, SW480 rereplic 12µM
C=C1C(=O)[C@]23C[C@H]1CCC2[C@]1(C)CCC[C@@](C)(C(=O)O)C1C[C@@H]3O (some centres undefined)	KB-V1 MDR tox inconclusive, KB-3-1 tox 8.2µM, HT1080NT lethal 4.11µM, HT1080 IDH1KD tx 2.31µM (no result: MCF10A rerep, SW480 rereplic)
C(=N\NC(=Nc1ccccc1)c1ccccn1)/c1ccccn1	KB-V1 MDR tox 16µM, KB-3-1 tox inconclusive, MCF10A rerep inconclusive, SW480 rereplic inconclusive
OC(CNCCC1C=Nc2ccccc21)Cn1c2ccc(Cl)cc2c2cc(Cl)ccc21 (centres undefined)	KB-V1 MDR tox inconclusive, KB-3-1 tox inconclusive, MCF10A rerep 5.2µM, HT1080NT lethal inconclusive, HT1080 IDH1KD tx inconclusive, SW480 rereplic inconclusive
Fc1cc(F)c2nc(Nc3nc4cc5c(cc4s3)OCO5)sc2c1	MCF10A rerep 15µM, HT1080NT lethal inconclusive, HT1080 IDH1KD tx inconclusive
CC(=O)Nc1cccc(-c2ccnc3c2CC(C)(C(=O)NCc2cccs2)O3)c1 (centres undefined)	KB-3-1 tox 3.3µM, HT1080NT lethal inconclusive, HT1080 IDH1KD tx 1.6µM (no result: MCF10A rerep, SW480 rereplic)
O=C(N/C=N/OCc1ccc(Cl)cc1Cl)NOCc1ncc(C(F)(F)F)cc1Cl	KB-3-1 tox inconclusive, MCF10A rerep inconclusive, HT1080NT lethal inconclusive, HT1080 IDH1KD tx 26µM
CCCn1c(CCC(=O)Nc2cc(C(=O)OC)cc(C(=O)OC)c2)nc2cccnc21	none (no result: MCF10A rerep, HT1080NT lethal, HT1080 IDH1KD tx, SW480 rereplic)
CCC(=O)N1CCN(c2ccc(NC(=O)c3cc4ccccc4o3)cc2Cl)CC1	KB-V1 MDR tox 9.2µM, KB-3-1 tox inconclusive, MCF10A rerep inconclusive, HT1080NT lethal inconclusive, HT1080 IDH1KD tx 16µM
CCOc1ccc(NC(=S)Nc2cc(-c3ccccc3)[nH]n2)cc1	KB-V1 MDR tox 15µM
COc1ccc(CCC(=O)Nc2ncc(C)s2)cc1OC	KB-3-1 tox inconclusive, SW480 rereplic inconclusive
Fc1cccc2sc(Nc3nc4cc5c(cc4s3)OCCO5)nc12	KB-3-1 tox inconclusive, MCF10A rerep 5.2µM, HT1080NT lethal inconclusive, HT1080 IDH1KD tx inconclusive
COc1cccc(-c2cnc3c(NC=O)cc(-c4ccoc4)cn23)c1	KB-V1 MDR tox inconclusive (no result: MCF10A rerep, SW480 rereplic)
COc1ccc(CN2CC[C@H]3C=CC[C@@H](C(=O)N4CCN(c5ccccc5)CC4)[C@H]3C2=O)cc1OC	none (no result: MCF10A rerep, HT1080NT lethal, HT1080 IDH1KD tx, SW480 rereplic)
Cc1noc(C)c1CSCC(=O)Nc1cccc(C(F)(F)F)c1	MCF10A rerep 18µM (no result: KB-V1 MDR tox, KB-3-1 tox)
CCCCCN1C(C(=O)c2ccccc2)=C(NC(=O)c2ccc(OC)c(OC)c2)c2ccccc2S1(=O)=O	KB-3-1 tox inconclusive (no result: MCF10A rerep, HT1080NT lethal, HT1080 IDH1KD tx, SW480 rereplic)
Sc1ccccc1N=Cc1cccs1	none (no result: MCF10A rerep, SW480 rereplic)
CC(C)C[C@H](NC(=O)c1nc[nH]c1C(=O)N1CCN(C(=O)OC(C)(C)C)CC1)C(=O)OC(C)(C)C	KB-3-1 tox 5.8µM, MCF10A rerep inconclusive, SW480 rereplic 16µM
O=C(Cc1ccc(Cl)cc1)Nc1ccc2oc(=O)ccc2c1	none
CCc1ccc(C2=C(C)C(N3CCC(C(=O)NCc4ccccc4)CC3)=NS2(=O)=O)cc1	none (no result: MCF10A rerep, HT1080NT lethal, HT1080 IDH1KD tx, SW480 rereplic)
CC(=O)Nc1ccc(-c2ccnc3c2CC(C)(C(=O)Nc2cccc(OC(F)(F)F)c2)O3)cc1 (centres undefined)	KB-V1 MDR tox inconclusive, KB-3-1 tox inconclusive, HT1080NT lethal 26µM, HT1080 IDH1KD tx inconclusive (no result: MCF10A rerep, SW480 rereplic)
O=C(CN1C(=O)CC(c2ccco2)Sc2ccccc21)Nc1ccc(C(F)(F)F)cc1 (centres undefined)	KB-V1 MDR tox inconclusive (no result: MCF10A rerep, HT1080NT lethal, HT1080 IDH1KD tx, SW480 rereplic)
CCOc1ccccc1NC(=O)c1sc2nc(-c3ccc(OC)cc3)ccc2c1N	KB-V1 MDR tox inconclusive (no result: MCF10A rerep, HT1080NT lethal, HT1080 IDH1KD tx, SW480 rereplic)
COc1ccc(CCNC(=O)c2cnn(-c3cccc(C)c3)c2C2CCN(C(=O)OC(C)(C)C)CC2)cc1OC	none (no result: MCF10A rerep, HT1080NT lethal, HT1080 IDH1KD tx, SW480 rereplic)
Cn1cccc1C(=O)Nc1ccc(Cl)c(S(=O)(=O)N2CCCCC2)c1	KB-V1 MDR tox 21µM, KB-3-1 tox inconclusive
O=C(N/N=C/c1ccccn1)c1ccccc1	MCF10A rerep inconclusive
Cc1cc[n+](CC(=O)c2ccc(F)cc2)cc1	KB-3-1 tox inconclusive (no result: MCF10A rerep, HT1080NT lethal, HT1080 IDH1KD tx, SW480 rereplic)
CC1CCN(S(=O)(=O)c2ccc3c(c2)N(CC(=O)NC(C)C)C(=O)CS3)CC1	none (no result: MCF10A rerep, HT1080NT lethal, HT1080 IDH1KD tx, SW480 rereplic)
Cc1cccc(C(=O)NCc2ccc(S(N)(=O)=O)cc2)c1[N+](=O)[O-]	none
COc1ccc(OC)c(NC(=O)CN2c3cccc4cccc(c34)S2(=O)=O)c1	KB-V1 MDR tox 5.2µM
